Data from PubChem BioAssay AID1159580 (chemical genetic matrix, 2015).
Out of some 5,500 compounds screened, about 2,000 (36%) were called active. Another 18% or so got no clear call; they are omitted. No stated cut-off is given here; in the data, active means normalized growth mostly below about 0.91 (no sharp cut-off); inconclusive means no clear call, values can overlap the other calls; inactive means mostly above about 0.92. The list shows a part of the results.

Test: chemical genetic growth profiling, strain panel (AID 1159580);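 further: tested at 20 µM; growth read once vehicle control cultures reached saturation at 30 °C; 1 = growth at the plate median or of vehicle wells; lower values mean less growth of the strain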
Details: S. cerevisiae deletion strains, growth OD

Measured: normalized growth

NC(=O)c1cc(N2CC2)c([N+](=O)[O-])cc1[N+](=O)[O-]
inactive: locus YAL040C, strain CLN3, active compounds read low 1 | locus YCL061C, strain MRC1 (second series), active compounds read low 0.994 | locus YDR363W, strain ESC2, active compounds read low 0.993 | locus YER002W, strain NOP16, active compounds read low 1.02 | locus YMR263W, strain SAP30, active compounds read low 1 | locus YMR307W, strain GAS1, active compounds read low 0.986 | locus YNL175C, strain NOP13, active compounds read low 1.02 | locus YNL197C, strain WHI3, active compounds read low 1 | locus YNL224C, strain SQS1, active compounds read low 0.997 | locus YOR083W, strain WHI5 (second series), active compounds read low 1.01
